Measurements reported in PMC4336329 (PLoS ONE, 2015).
Out of some 310,000 compounds screened, about 14,000 (4.5%) showed an effect of 50% or more. The effect is printed as a negative number. The entries come from a sample that favours strong results as a whole.
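Note: peak tail current of the secondary pulse compared with the same well before compound.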

The compounds below were run against human ether-à-go-go-related gene (hERG) potassium channel (human, UniProt Q12809) (assay: primary screen, population patch clamp on CHO cells stably expressing hERG; higher = less effect of the substance).
Chain of human ether-à-go-go-related gene (hERG) potassium channel (Q12809 whole entry, looked up): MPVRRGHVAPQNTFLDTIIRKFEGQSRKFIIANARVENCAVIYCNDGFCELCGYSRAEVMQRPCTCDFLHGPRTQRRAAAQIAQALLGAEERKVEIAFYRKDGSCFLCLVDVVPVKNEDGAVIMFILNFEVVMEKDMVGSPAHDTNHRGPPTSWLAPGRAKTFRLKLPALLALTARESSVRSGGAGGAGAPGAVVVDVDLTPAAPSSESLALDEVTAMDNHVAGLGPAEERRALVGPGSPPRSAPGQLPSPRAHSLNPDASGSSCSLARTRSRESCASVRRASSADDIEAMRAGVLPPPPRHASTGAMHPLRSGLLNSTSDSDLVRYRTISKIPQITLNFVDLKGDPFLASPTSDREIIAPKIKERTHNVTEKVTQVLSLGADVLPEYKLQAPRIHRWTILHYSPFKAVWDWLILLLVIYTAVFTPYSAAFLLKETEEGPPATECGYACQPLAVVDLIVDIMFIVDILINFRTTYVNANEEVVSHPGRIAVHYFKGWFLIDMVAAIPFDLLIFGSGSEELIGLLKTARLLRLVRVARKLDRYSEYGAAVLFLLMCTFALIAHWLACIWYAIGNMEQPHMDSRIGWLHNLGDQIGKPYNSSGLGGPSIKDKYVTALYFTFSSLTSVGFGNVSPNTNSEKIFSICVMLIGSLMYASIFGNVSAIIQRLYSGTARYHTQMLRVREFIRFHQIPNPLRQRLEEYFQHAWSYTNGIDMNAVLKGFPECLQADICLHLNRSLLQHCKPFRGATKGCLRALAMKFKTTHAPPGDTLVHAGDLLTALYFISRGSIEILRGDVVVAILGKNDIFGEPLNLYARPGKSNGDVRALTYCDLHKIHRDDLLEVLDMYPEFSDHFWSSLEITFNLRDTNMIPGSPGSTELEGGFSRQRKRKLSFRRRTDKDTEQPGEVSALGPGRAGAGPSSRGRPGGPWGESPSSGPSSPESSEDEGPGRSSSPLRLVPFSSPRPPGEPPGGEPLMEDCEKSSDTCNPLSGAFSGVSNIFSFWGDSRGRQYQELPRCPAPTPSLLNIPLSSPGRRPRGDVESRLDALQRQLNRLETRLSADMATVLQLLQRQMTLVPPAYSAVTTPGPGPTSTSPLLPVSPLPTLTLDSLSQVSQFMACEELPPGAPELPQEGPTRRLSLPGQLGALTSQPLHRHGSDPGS
In the case of `Cc1nc2ccccc2nc1CN1CCN(Cc2ccc(F)c(F)c2)C(CCO)C1` (stereo not shown), the “hERG current change (%, negative = inhibition) at 10uM” value is reported as -40.4%.
For `CC1CCC(N(C)C2CCN(C)CC2)CC1` (stereo not shown), the “hERG current change (%, negative = inhibition) at 10uM” value was 11.3%.
`Cl.c1ccc(CNc2ncnc3ccccc23)cc1` was tested, and the “hERG current change (%, negative = inhibition) at 10uM” value was 4.3%.
In the case of `CCOC(=O)Nc1cc(C)ccc1OC`, the “hERG current change (%, negative = inhibition) at 10uM” value is reported as 11.2%.
With `COc1cc(CC2(CCc3ccncc3)C(=O)N(C)C(=O)N(C)C2=O)cc(OC)c1OC` the “hERG current change (%, negative = inhibition) at 10uM” value was -8.33%.
With `COc1ccc(NC(=S)NCCCN2CCCC2)cc1` the “hERG current change (%, negative = inhibition) at 10uM” value was 5.95%.
In the case of `CC1(C)NC(=O)N(CC(=O)N2CCN(c3ccc([N+](=O)[O-])cc3)CC2)C1=O`, the “hERG current change (%, negative = inhibition) at 10uM” value is reported as -66.1%.
In the case of `COc1ccc(C(=O)Nc2ccc([N+](=O)[O-])cn2)cc1OC`, the “hERG current change (%, negative = inhibition) at 10uM” value is reported as -22.6%.
With `O=c1c2c3c(sc2[nH]c(=S)n1Cc1ccco1)CCC3` the “hERG current change (%, negative = inhibition) at 10uM” value was 6.17%.
In the case of `CCN1CCN(CCCCOc2ccccc2F)CC1.O=C(O)C(=O)O`, the “hERG current change (%, negative = inhibition) at 10uM” value is reported as -9.65%.
For `c1cnc(-c2noc(CN3CCN(C4CCCC4)CC3)n2)cn1`, the “hERG current change (%, negative = inhibition) at 10uM” value was 18.7%.
For `CC(=O)c1ccc(Oc2ncnc(N)c2[N+](=O)[O-])cc1`, the “hERG current change (%, negative = inhibition) at 10uM” value was 12.4%.
`N#C/C(=C/c1ccc(O)cc1)C(=O)NCc1ccc(Cl)cc1` was tested, and the “hERG current change (%, negative = inhibition) at 10uM” value was 23.1%.
With `O=C(NC1CCCCC1)C(c1ccccc1)N1CCOCC1` (stereo not shown) the “hERG current change (%, negative = inhibition) at 10uM” value was 9.63%.
`O=C(c1cn(-c2ccccc2)nc1-c1cccnc1)N1CCN(S(=O)(=O)c2cccc(F)c2)CC1` was tested, and the “hERG current change (%, negative = inhibition) at 10uM” value was -13.6%.
With `CCCN1C2CCCC1CC(NC(=O)c1cccc([N+](=O)[O-])c1)C2` (stereo not shown) the “hERG current change (%, negative = inhibition) at 10uM” value was -36.8%.
With `C#C[C@]1(O)CC[C@H]2[C@@H]3CCC4=Cc5nc6nc7ccccc7n6cc5C[C@]4(C)[C@H]3CC[C@@]21C` the “hERG current change (%, negative = inhibition) at 10uM” value was -56.8%.
`Cc1ccccc1C(=O)Nc1ccccc1C(=O)NC1CC1` was tested, and the “hERG current change (%, negative = inhibition) at 10uM” value was 6.72%.
`C=CCc1cc(Cl)ccc1OCCOCCNC(C)(C)C.O=C(O)C(=O)O` was tested, and the “hERG current change (%, negative = inhibition) at 10uM” value was -49.5%.
In the case of `COc1cc(CN2CCC(C(=O)N3CCN(c4ccccc4F)CC3)CC2)cc(OC)c1OC.O=C(O)C(=O)O`, the “hERG current change (%, negative = inhibition) at 10uM” value is reported as -22.6%.
For `CN(C)Cc1ccccc1Sc1ccc(O)cc1O.O.O=C(O)/C=C\C(=O)O`, the “hERG current change (%, negative = inhibition) at 10uM” value was -3.84%.
With `Nc1nccnc1C(=O)OCC(=O)Nc1ccc2[nH]c(=O)[nH]c2c1` the “hERG current change (%, negative = inhibition) at 10uM” value was 17%.
`Cc1ccc2nc(NC(=O)/C=C/c3ccc4c(c3)OCO4)sc2c1` was tested, and the “hERG current change (%, negative = inhibition) at 10uM” value was 14.8%.
For `CN1CCN(c2ccc([N+](=O)[O-])c(NCC3CCCO3)c2)CC1.Cl` (stereo not shown), the “hERG current change (%, negative = inhibition) at 10uM” value was -41.4%.
In the case of `CC1CCCC(C)N1CCCNC(=O)CCn1c(=O)c2cccn2c2cccnc21` (stereo not shown), the “hERG current change (%, negative = inhibition) at 10uM” value is reported as 16.7%.
In the case of `NC(=O)CSc1oc(-c2ccc(F)cc2)nc1S(=O)(=O)c1ccccc1`, the “hERG current change (%, negative = inhibition) at 10uM” value is reported as -8.24%.
With `C/C=C/c1ccc(OCCCCN2CCC(C)CC2)c(OC)c1` the “hERG current change (%, negative = inhibition) at 10uM” value was -68.1%.
With `CCCNC(=O)C1(CC2CC(c3ccccc3)=NO2)CCN(C(=O)Cc2ccc(F)cc2)CC1` (stereo not shown) the “hERG current change (%, negative = inhibition) at 10uM” value was -64.6%.
For `O=C(N/N=C/c1ccc([N+](=O)[O-])cc1)c1c[nH]c2ccccc12`, the “hERG current change (%, negative = inhibition) at 10uM” value was 19.1%.
In the case of `O=C(/C=C/c1ccccc1)NCCN1CCOCC1`, the “hERG current change (%, negative = inhibition) at 10uM” value is reported as 20.6%.
With `COc1ccc(CCNC(=O)CN2CCN(Cc3ccccc3F)C2=O)cc1OC` the “hERG current change (%, negative = inhibition) at 10uM” value was 8.26%.
`CC1Cc2ccccc2N1C(=O)c1cc2sccc2n1Cc1ccc(F)cc1` (stereo not shown) was tested, and the “hERG current change (%, negative = inhibition) at 10uM” value was 12.3%.
In the case of `O=C(CSc1nnc(CN2CCOCC2)n1-c1ccc(Cl)cc1)Nc1ccc2c(c1)OCO2`, the “hERG current change (%, negative = inhibition) at 10uM” value is reported as -9.87%.
With `CCN(CC1CCCN(CCc2cccc(OC)c2)C1)C(=O)c1ccoc1` (stereo not shown) the “hERG current change (%, negative = inhibition) at 10uM” value was -70.7%.
For `CCN(CC)CCCNc1oc(/C=C/c2ccccc2)nc1C#N`, the “hERG current change (%, negative = inhibition) at 10uM” value was -71%.
For `COCCCn1c(SCCc2ccccc2)nc2cc(OC)c(OC)cc2c1=N`, the “hERG current change (%, negative = inhibition) at 10uM” value was -12.7%.
In the case of `CCN(CC)CCNC(=O)c1c(C)oc2cc(Br)c(OC)cc12`, the “hERG current change (%, negative = inhibition) at 10uM” value is reported as -32.1%.
For `CC(=O)c1ccc(OCCCC(=O)Nc2cc(S(=O)(=O)N(C)C)ccc2C)cc1`, the “hERG current change (%, negative = inhibition) at 10uM” value was 0.514%.
With `COc1ccc(C2Nc3ccccc3C(=O)N2NC(=O)c2ccccc2)cc1OC` (stereo not shown) the “hERG current change (%, negative = inhibition) at 10uM” value was 3.24%.
In the case of `CC1(C(=O)O)COC(c2ccc(Cl)cc2)OC1` (stereo not shown), the “hERG current change (%, negative = inhibition) at 10uM” value is reported as -25.3%.
`CC(=O)c1cc(F)c(N2CCN(c3ccc([N+](=O)[O-])cc3F)CC2)cc1C` was tested, and the “hERG current change (%, negative = inhibition) at 10uM” value was -12.3%.
With `OC(COc1ccc(Cl)cc1Cl)Cn1ccnc1` (stereo not shown) the “hERG current change (%, negative = inhibition) at 10uM” value was 9.67%.
For `Cc1cc(C)c(CSc2ncc(-c3ccc([N+](=O)[O-])cc3)[nH]2)c(C)c1`, the “hERG current change (%, negative = inhibition) at 10uM” value was -10.2%.
